This passage reports activation results from PubChem BioAssay AID588819 (The Scripps Research Institute Molecular Screening Center, 2011).

The whole screen tested about 360,000 compounds, of which about 320 (0.089%) were called active. The sample as a whole holds a higher share of actives than the screen did. Unmarked numbers belong to inactive results. Cut-off read from the data, not from the text of the source: active = activation above about 19% (passing the limit was not always enough); inactive = the rest.

Sequence of Muscarinic acetylcholine receptor M1 (Homo sapiens) (P11229 whole entry, looked up): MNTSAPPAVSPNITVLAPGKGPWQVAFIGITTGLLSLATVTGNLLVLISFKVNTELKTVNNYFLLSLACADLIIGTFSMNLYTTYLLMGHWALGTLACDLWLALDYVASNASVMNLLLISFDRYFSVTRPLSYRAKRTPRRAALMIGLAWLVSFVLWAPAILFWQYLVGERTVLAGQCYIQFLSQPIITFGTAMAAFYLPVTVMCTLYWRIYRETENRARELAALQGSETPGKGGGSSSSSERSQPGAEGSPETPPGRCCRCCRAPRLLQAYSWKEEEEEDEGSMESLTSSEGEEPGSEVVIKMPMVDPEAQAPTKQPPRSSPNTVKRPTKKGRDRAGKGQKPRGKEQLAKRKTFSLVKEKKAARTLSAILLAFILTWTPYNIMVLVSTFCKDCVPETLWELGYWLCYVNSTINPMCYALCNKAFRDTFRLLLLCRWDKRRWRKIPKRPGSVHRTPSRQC

The experiment has as its target Muscarinic acetylcholine receptor M1 (Homo sapiens) (UniProt P11229). The experiment can be described thus: CHRM1 PAMs potentiating acetylcholine calcium signal – CHO-K1 cells, Fluo-8 calcium fluorescence, 1536-well, primary screen (AID 588819). The following applies: CHO-K1 hM1, Fluo-8 calcium fluorescence, ACh EC20; at 3 µM; active compounds read high; 0% = ACh EC20, 100% = maximal ACh.
Take `CC(Oc1ccccc1F)C(=O)NN` (stereo not given): the activation was 1.45%.

`CCN(C(=O)COC(=O)/C=C/c1nc2ccccc2s1)C1CCS(=O)(=O)C1` (stereo not given): the activation is -0.52%.

In the case of `O=C(O)CN1C(=O)CC(Cc2ccccc2)C1=O` (stereo not given), the activation was 11.7%.

Regarding `CCCCNCCS(=O)(=O)NCc1ccccc1`, the activation was 4.18%.

In the case of `Cc1ccc(S(=O)(=O)NC(=O)N2CCCN(Cc3ccc(F)cc3)CC2)cc1`, the activation is 5.25%.

In the case of `CC(=O)C1=C(C)NC(=O)NC1c1cc(Br)ccc1OCC#N` (stereo not given), the activation was 13.1%.

Take `COc1ccc(NC(=O)c2cnc(NS(=O)(=O)c3ccccc3)nc2)cc1`: the activation was 29.7% (active).

Take `COc1cccc(-c2noc(C3CCCN(C(=O)c4ccc(F)cc4)C3)n2)c1` (stereo not given): the activation was 22.6%.

For the molecule `Cc1cccc(NC(=O)C2CCCN2S(=O)(=O)c2ccc(F)cc2)c1C` (stereo not given), the activation is 3.34%.

As to `Cc1c(Cl)cnc(NC(=O)COC(=O)C2CCCC2)c1Cl`, the activation is 4.9%.

Consider `CNC(=O)c1nnc(Cc2ccc(Cl)cc2)o1`, for which the activation was 5.02%.

With `CC1(c2nnc(-c3ccncc3)o2)CC(c2cccnc2)=NO1` (stereo not given), the activation is -4.79%.

As to `CCN(CC)CCn1c(=S)[nH]c2ncccc2c1=O`, the activation is 1.96%.

As to `CC(C)(C)NC(=O)CN(C(=O)c1ccc(Cl)nc1)c1cccc2ccccc12`, the activation was 2.85%.

With `O=C(CCNc1n[nH]c(=O)[nH]c1=O)N/N=C\c1ccc(Br)cc1`, the activation is 17.3%.

Regarding `Cc1n[nH]c(C)c1S(=O)(=O)N1CCCC(C(=O)Nc2ccc(Br)cc2)C1` (stereo not given), the activation was 3.06%.

For the molecule `CSc1ccc(S(=O)(=O)NCC(=O)OCC(=O)NC2(C#N)CCCCC2)cc1[N+](=O)[O-]`, the activation is 3.7%.

Turning to `COCCNC(=O)C1CCN(C(=O)C2CC(=O)N(c3ccc(C)cc3)C2)CC1` (stereo not given), the activation is 29.5% (active).

Turning to `CSc1ccccc1C(=O)Nc1cccc(C(C)=O)c1`, the activation was -2.71%.

For `O=C(NCc1ccccc1)C1=C[C@@H](c2ccccc2)C[C@@H](OCCCCO)O1`, the activation is 19.5%.

Regarding `COc1ccccc1NC(=O)C1CCCN1S(=O)(=O)c1ccc(Cl)cc1` (stereo not given), the activation was 28.2% (active).

Consider `COc1ccccc1C(=O)NCC(=O)OCC(=O)Nc1nnc(-c2ccccc2)o1`, for which the activation is 7.11%.

For `COCCn1c(SCC(=O)N2CCCCCC2)nc2c(c1=O)SCC2`, the activation was 26.5% (active).

For the molecule `CSc1nc(C)cc(SC(C(C)=O)C(=O)Nc2ccccc2)n1` (stereo not given), the activation is 23.1% (active).

As to `CN1CCC(=NNC(=O)c2ccc(N(Cc3ccc(Cl)cc3)S(C)(=O)=O)cc2)CC1`, the activation was 4.92%.

On to `CCn1c(SC(C)C(=O)Nc2ccc(N3CCOCC3)cc2)nnc1-c1ccco1` (stereo not given), for which the activation was 5.42%.

Consider `COc1ccc(CNC(=O)C2CCN(S(=O)(=O)N3CCOCC3)CC2)cc1`, for which the activation was 5.85%.

With `O=C(N/C(=C\c1ccc(O)cc1)C(=O)N1CCCCC1)c1ccccc1`, the activation was -7.21%.

In the case of `CCCC1NC(=O)NC(C)=C1C(=O)OCC` (stereo not given), the activation was 3.33%.

As to `CC(Sc1ncnc2c1cnn2-c1ccccc1)C(=O)Nc1ccc(N2CCOCC2)cc1` (stereo not given), the activation is 25.3% (active).

Take `Cc1ccc2nc(SCC(=O)N3CCN(c4ccccc4)CC3)nc(=O)n2c1`: the activation was 3.95%.

With `CCC(C)NCCOCCOc1ccc(Br)cc1C` (stereo not given), the activation is -26.7%.

In the case of `COc1ccccc1N(CCOc1ccccc1)S(=O)(=O)c1ccccc1`, the activation is 0.89%.

`CC(C)CCn1cnc2c1c(=O)n(CC(=O)NC(N)=O)c(=O)n2Cc1ccccc1`: the activation is 30.3% (active).

On to `O=C(c1cncc(Br)c1)N1CCN(c2ccc([N+](=O)[O-])cc2)CC1`, for which the activation was -20%.

On to `CC(=O)Nc1ccc(NC(=O)C(C)OC(=O)C2CC(=O)N(CCc3ccccc3)C2)cc1` (stereo not given), for which the activation is 4.72%.

`O=C(Cn1nc(C(=O)O)c2ccccc2c1=O)Nc1ccc(F)cc1`: the activation is 1.79%.

As to `CS(=O)(=O)N(CC(=O)NC1CCCC1)Cc1ccc(F)cc1`, the activation was 0.34%.

For `Oc1cccc(CCc2ccccn2)c1`, the activation was 4.71%.

Turning to `O=C(Nc1ccccc1C(=O)NCCCn1ccnc1)c1ccc(Cl)cc1Cl`, the activation is 7.21%.

As to `CCN(CC(=O)Nc1ccc(OC)cc1)C(=O)c1ccc(Cl)c(S(=O)(=O)N2CCCC2)c1`, the activation was 9.99%.

For the molecule `C=CCn1c2ccccc2c2nnc(SCc3[nH]c(=O)[nH]c3C(=O)CCCCC(=O)OCC)nc21`, the activation is -3.32%.

On to `NC(=O)C1CCN(Cc2nc3c(Br)cc(Br)cc3c(=O)[nH]2)CC1`, for which the activation was 8.06%.

As for `COC(=O)C1=C(C)N(C(C)c2ccccc2)C(=O)/C1=C\c1ccco1` (stereo not given), the activation is 3.44%.

In the case of `COC(=O)c1ccc2nc(C3CCCCC3)c(Cc3cccc(F)c3)n2c1`, the activation was 27% (active).

On to `CC(C)(C)NC(=O)COC(=O)c1cc(Cl)ccc1[N+](=O)[O-]`, for which the activation was 4.45%.

As for `CC(Oc1ccc(F)cc1)C(=O)N1CCN(c2ncccn2)CC1` (stereo not given), the activation was 0.98%.

In the case of `CCOC(=O)C(=O)C1C(=O)Nc2ccccc21` (stereo not given), the activation is 1.1%.

With `Cc1nc(-c2ccc(F)cc2)c(CC(=O)Nc2cc(S(=O)(=O)N3CCCCC3)ccc2C)s1`, the activation was 14.8%.

Take `CCOCCOC(=O)C1=C(C)NC(=O)NC1c1ccc2c(c1)OCO2` (stereo not given): the activation was 6.2%.

In the case of `CCCn1nc(C(=O)OCc2nc(N)nc(Nc3ccccc3C)n2)c2ccccc2c1=O`, the activation was 11.4%.

As to `Oc1cccc(C2c3[nH]c4ccccc4c3CCN2Cc2cnn(-c3ccccc3)c2)c1` (stereo not given), the activation was -6.09%.

On to `O=C(Cc1ccccc1)NCC1OCCc2ccccc21` (stereo not given), for which the activation was -5.39%.

Take `CSCCC(NC(=O)c1ccco1)C(=O)Nc1cc(C)ccn1` (stereo not given): the activation was 3.47%.

`O=C(O)c1cccc(S(=O)(=O)Nc2ccc(O)cc2Sc2nc3ccccc3s2)c1`: the activation was 31.9% (active).

With `COCCn1c(SCC(=O)Nc2ccc3c(c2)CCC3)nc2ccccc2c1=O`, the activation is 5.21%.

For `COC(=O)c1ccc2nc(-c3ccc(OC)c(OC)c3)c(Cc3ccccc3)n2c1`, the activation was 2.75%.

As to `Cc1ccc(S(=O)(=O)N2CCC(C(=O)N[C@@H](C)C(=O)NCc3ccccc3)CC2)cc1`, the activation is 3.35%.

As to `O=C(Cn1cnc2ccccc2c1=O)NCC1COc2ccccc2O1` (stereo not given), the activation is 3.11%.

Turning to `COC(=O)CC(=O)N1CCN(c2ccc(Cl)c(Cl)c2)CC1`, the activation is -9.1%.

With `Cc1ccc(NS(=O)(=O)c2c(C)[nH]c(=O)[nH]c2=O)cc1C`, the activation was 6.73%.

Consider `CCC1(CC)C(=O)C2=C3C1[C@H](C(=O)OC)C=C(C(=O)OC)C[C@H]3[C@H]1C(=O)N(Cc3ccccc3)C(=O)[C@H]1[C@H]2C` (stereo not given in full), for which the activation was -6.86%.

Turning to `CCCC(=O)Nc1nnc(-c2ccccc2)o1`, the activation is 28.9% (active).

For the molecule `CCCCNC(=O)OC(C)CNC(=O)OC` (stereo not given), the activation is 4.6%.

Regarding `CN(c1ccccc1)S(=O)(=O)c1cccc(C(=O)NNC(=O)c2ccncc2)c1`, the activation is 1.76%.

For the molecule `COCCn1c(SCC(=O)Nc2ccccc2F)nc2c(c1=O)SCC2`, the activation was 7.02%.

As for `COc1ccc(CCNC(=O)CN(C)S(=O)(=O)c2ccc3nc(C)sc3c2)cc1OC`, the activation was 8.1%.

As to `Cc1ccc(N(Cc2ccc(C(=O)Nc3ccccc3C(=O)NCc3ccco3)cc2)S(C)(=O)=O)cc1C`, the activation was -6.42%.

On to `CC(NC(=O)C(C)(C)C)C(c1cccs1)N1CCN(Cc2ccccc2)CC1` (stereo not given), for which the activation is -8.56%.

Take `CCCC(C)NC(=O)C1CCN(C(=O)C2CC(=O)N(c3ccc(C)cc3)C2)CC1` (stereo not given): the activation is 14.6%.

With `O=C(c1ccc(F)cc1)N1CCCC(c2nc(-c3cccs3)no2)C1` (stereo not given), the activation is 6.3%.

On to `O=C(O)c1ccc(NN=CC2=C(N3CCOCC3)/C(=C/c3ccccc3)CC2)cc1`, for which the activation is 1.33%.

Regarding `Cc1cc(=O)oc(C)c1C(=O)Nc1cnc2ccccc2c1`, the activation was 1%.

In the case of `COc1ccccc1OCC(=O)OCn1c(SC)nnc(C)c1=O`, the activation was 2.31%.

For the molecule `Cc1cc(C)cc(N(CC(=O)NC2CCCC2)C(=O)CCC(=O)Nc2nccs2)c1`, the activation is 1.06%.

Turning to `COc1ccc(C)cc1NC(=O)CN(C)S(=O)(=O)c1ccc2c(c1)n(C)c(=O)c(=O)n2C`, the activation is 11.7%.

Regarding `CCOCc1nnc(NC(=O)CSc2ccc(C)cc2)s1`, the activation is 3.8%.

As to `CCCCN(CC(=O)NC(C)(C)C)C(=O)C(=O)Nc1ccc2c(c1)OCCO2`, the activation was 7.88%.

With `CCOC(=O)N1CCN(C(=O)C2CC(c3ccc(F)cc3)=NO2)CC1` (stereo not given), the activation was -1.27%.

As for `C/C(=N/NC(=O)c1ccn(C)n1)c1ccncc1`, the activation was 33.2% (active).

For `CC(C)CCNC(=O)C1CCCN(S(=O)(=O)c2ccc(F)cc2)C1` (stereo not given), the activation is 3.91%.

With `COCC(=O)Nc1cc(C(=O)OC)cc(C(=O)OC)c1`, the activation was 7.56%.

As to `COc1ccc(Cl)cc1NC(=O)COc1ccc2c(c1)OCO2`, the activation was 7.62%.

For `CCOc1cc(C(=O)Nc2ccc(S(=O)(=O)Nc3cnc4ccccc4n3)cc2)cc(OCC)c1OCC`, the activation is 7.77%.

As for `CCOc1ccc(S(=O)(=O)N2CCN(C(=O)c3oc4ccccc4c3C)CC2)cc1`, the activation was 24.4% (active).

On to `COC(=O)c1ccc2nc(-c3ccc(Cl)cc3)c(Cc3cccc(F)c3)n2c1`, for which the activation was -0.44%.

Take `COc1ccc(CNC(=O)COC(=O)CCS(=O)(=O)c2ccc(C)cc2)cc1OC`: the activation is 4.46%.

For the molecule `CC1CCN(c2ccc([N+](=O)[O-])c(SCCO)c2)CC1`, the activation was 2.03%.

For `CC(=O)c1ccc(S(=O)(=O)Nc2ccc(-c3ccc4nncn4n3)cc2)cc1`, the activation was 7.59%.

In the case of `O=C(N/N=C/C=C/c1ccco1)c1cccs1`, the activation is 8.09%.
